The values below come from the supplement of paper PMC9694430.

Counter-ions that a name gives are not always drawn.

The test has as its system T1, LOC_OS06G22820-cb001.
T1 sequence (whole entry): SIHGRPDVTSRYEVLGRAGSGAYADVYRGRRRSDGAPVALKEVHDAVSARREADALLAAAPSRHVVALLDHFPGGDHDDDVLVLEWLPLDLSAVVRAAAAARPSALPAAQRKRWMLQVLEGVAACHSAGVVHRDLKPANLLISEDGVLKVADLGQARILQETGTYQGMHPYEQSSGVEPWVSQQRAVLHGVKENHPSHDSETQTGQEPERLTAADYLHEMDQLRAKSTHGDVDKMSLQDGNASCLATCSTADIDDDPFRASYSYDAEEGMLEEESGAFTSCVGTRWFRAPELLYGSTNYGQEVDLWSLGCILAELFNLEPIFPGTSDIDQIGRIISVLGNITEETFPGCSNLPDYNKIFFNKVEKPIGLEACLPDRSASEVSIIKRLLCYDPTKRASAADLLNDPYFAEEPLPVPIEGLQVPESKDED
As to the kind of experiment: thermal shift delta Tm vs DMSO control; higher = stronger stabilization (binding). The settings on record: 12.5 µM; protein concentration 2 µM. Put shortly: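 Rice kinase domain constructs were expressed in E. coli, purified, and tested by differential scanning fluorimetry with compound added in DMSO. Each well of a 96-well plate held 19.5 μl of 2 μM kinase in 100 mM potassium phosphate pH 7.5, 150 mM NaCl, 10% glycerol and 5 × SYPRO Orange, and fluorescence was read from 25°C to 95°C at 0.05°C/s. The melting temperature shift is the mean of triplicates, taken against protein with DMSO alone after Boltzmann fitting.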
With `CCn1c(=O)c(-c2ccc(-c3cncs3)cc2Cl)cc2cnc(Nc3ccc(N4CCN(C)CC4)cc3)nc21`, the “thermal shift delta Tm” value amounted to 0.67 °C.

Take `CNC(=O)c1cccc(-c2ccc3c(N4CCOC[C@@H]4C)nc(N4CCOC[C@@H]4C)nc3n2)c1` [Vistusertib (AZD2014)]: the “thermal shift delta Tm” value was determined as 0.59 °C.

Take `CC(C)S(=O)(=O)c1ccc2nccc(Nc3ccc4scnc4c3)c2c1`: the “thermal shift delta Tm” value is 0.32 °C.

Turning to `Cn1cc(-c2ccc3ncc(Cc4ccc5ncccc5c4)n3n2)cn1`, the “thermal shift delta Tm” value stood at 0.5 °C.

Turning to `N#Cc1ccc2ncnc(NCCc3ccccc3)c2c1` [Senexin A], the “thermal shift delta Tm” value was found to be 0.4 °C.

As for `O=C1NC(=O)/C(=C/c2ccc3nccc(-c4ccncc4)c3c2)S1`, the “thermal shift delta Tm” value turned out to be 0.22 °C.

With `Cn1cnc2c(F)c(Nc3ccc(Br)cc3F)c(C(=O)NOCCO)cc21`, the “thermal shift delta Tm” value came out at 0.61 °C.

Regarding `Cc1cc(Nc2ncc(Cl)c(Nc3ccccc3S(=O)(=O)C(C)C)n2)c(OC(C)C)cc1C1CCNCC1` [Ceritinib (LDK378)], the “thermal shift delta Tm” value turned out to be 0.68 °C.

Regarding `Cc1nc2ccc(-n3ncc(C(=O)c4cc5ccccc5[nH]4)c3N)cc2[nH]1`, the “thermal shift delta Tm” value stood at 0.56 °C.

As to `C=C[C@@](C)(/C=C/c1ccc(O)cc1)CCC=C(C)C` [Bakuchiol], the “thermal shift delta Tm” value was found to be 0.41 °C.

Take `C=CC(=O)Nc1cccc(Nc2nc(Nc3ccc(N4CCN(C(C)=O)CC4)cc3OC)ncc2C(F)(F)F)c1` [Rociletinib (CO-1686, AVL-301)]: the “thermal shift delta Tm” value was determined as 0.68 °C.

Consider `CCCS(=O)(=O)Nc1ccc(F)c(C(=O)c2c[nH]c3ncc(-c4ccc(Cl)cc4)cc23)c1F` [Vemurafenib (PLX4032, RG7204)], for which the “thermal shift delta Tm” value worked out at 1.99 °C.

Turning to `COc1cc(OC)c(C=C2C(=O)Nc3ccccc32)c(OC)c1`, the “thermal shift delta Tm” value is 0.44 °C.

`CCN(CC)CCCC(C)Nc1nc(C)cc(Nc2ccc3nc(C)cc(N)c3c2)n1` (centres undefined): the “thermal shift delta Tm” value turned out to be 0.19 °C.

In the case of `CN1CC(O)C2=C/C(=N/NC(N)=O)C(=O)C=C21` (centres undefined) [Carbazochrome], the “thermal shift delta Tm” value is 0.09 °C.

As to `Cc1cc(Nc2cc(N3CCN(C)CC3)nc(/C=C/c3ccccc3)n2)n[nH]1`, the “thermal shift delta Tm” value was 0.17 °C.

With `Cc1ccc(NC(=O)Nc2cc(C(F)(F)F)ccc2F)cc1Nc1ccc2c(c1)NC(=O)/C2=C\c1ccc[nH]1`, the “thermal shift delta Tm” value came out at 1.12 °C.

In the case of `CO[C@H]1C[C@@H]2CC[C@@H](C)[C@@](O)(O2)C(=O)C(=O)N2CCCC[C@H]2C(=O)O[C@H]([C@H](C)C[C@@H]2CC[C@@H](O)[C@H](OC)C2)CC(=O)[C@H](C)/C=C(\C)[C@@H](O)[C@@H](OC)C(=O)[C@H](C)C[C@H](C)/C=C/C=C/C=C/1C` [Rapamycin (Sirolimus)], the “thermal shift delta Tm” value was found to be 0.98 °C.

For the compound `C[S+]([O-])c1ccc(-c2nc(-c3ccc(F)cc3)c(-c3ccncc3)[nH]2)cc1` (centres undefined), the “thermal shift delta Tm” value worked out at 0.87 °C.

`CO[C@H]1CC[C@H](N2C(=O)CNc3ncc(-c4ccc(C(C)(C)O)nc4)nc32)CC1`: the “thermal shift delta Tm” value was 0.55 °C.

For the compound `O=C(Nc1ccccc1C(=O)NC1CCCCNC1=O)c1cc2ccccc2s1` (centres undefined), the “thermal shift delta Tm” value was found to be 0.25 °C.

With `CCN1CCN(Cc2ccc(-c3cc4c(N[C@H](C)c5ccccc5)ncnc4[nH]3)cc2)CC1`, the “thermal shift delta Tm” value was 0.76 °C.

For `Cc1cnc(NC(=O)Nc2cc(Br)c(C)cc2OC[C@@H]2CNCCO2)cn1`, the “thermal shift delta Tm” value was determined as 0.22 °C.

As for `Cc1ccc(NC(=O)c2ccc(CN3CCN(C)CC3)cc2)cc1Nc1nccc(-c2cccnc2)n1` [Imatinib Mesylate (STI571)], the “thermal shift delta Tm” value was 0.68 °C.

`NC(=O)c1ccc(N(C(N)=O)c2c(F)cccc2F)nc1-c1ccc(F)cc1F`: the “thermal shift delta Tm” value turned out to be 0.8 °C.

On to `Cc1nc(-c2cn3c(n2)-c2ccc(-c4cnn(C(C)(C)C(N)=O)c4)cc2OCC3)n(C(C)C)n1` [Taselisib (GDC 0032)], for which the “thermal shift delta Tm” value worked out at 0.16 °C.

As for `COc1cc(N2CCC(N(C)C)CC2)ccc1Nc1ncc(Cl)c(Nc2ccccc2P(C)(C)=O)n1`, the “thermal shift delta Tm” value stood at 0.49 °C.

With `COc1cc2c(Nc3ccc(NC(=O)c4ccccc4)cc3)ncnc2cc1OCCCN1CCOCC1`, the “thermal shift delta Tm” value was determined as 0.94 °C.

For `CNC(=O)c1cc(Oc2ccc(NC(=O)Nc3cc(C(C)(C)C)nn3-c3ccc4ncccc4c3)c(F)c2)ccn1` [Rebastinib (DCC-2036)], the “thermal shift delta Tm” value is 0.59 °C.

Consider `CC(C)(CO)n1cc(C(=O)c2cncc(NC(=O)Cc3ccc(Cl)cn3)c2)c2cnc(N)nc21`, for which the “thermal shift delta Tm” value amounted to 0.45 °C.

Consider `CS(=O)(=O)N1CCN(Cc2cc3nc(-c4cccc5[nH]ncc45)nc(N4CCOCC4)c3s2)CC1` [Pictilisib (GDC-0941)], for which the “thermal shift delta Tm” value came to 0.43 °C.

On to `C[C@@H]1COC(Nc2ccc3ncnc(Nc4ccc(OCc5nccs5)c(Cl)c4)c3c2)=N1` [Varlitinib], for which the “thermal shift delta Tm” value was 0.8 °C.

`COc1cc(Nc2ncc(F)c(Nc3ccc4c(n3)NC(=O)C(C)(C)O4)n2)cc(OC)c1OC`: the “thermal shift delta Tm” value stood at 0.02 °C.

As to `CC(C)n1nc(-c2ccc3oc(N)nc3c2)c2c(N)ncnc21`, the “thermal shift delta Tm” value came to 0.75 °C.
